The list is not random: actives were taken first. Their share in the collection is about 4.8%.
DAX1 inh-1: DAX1 (NR0B1) inhibitors, primary screen, cell-based, HEK293, Gal4-DAX1, luciferase luminescence; HEK293 Gal4-DAX1 luciferase reporter; actives 0.99% (n = 340,000); Nuclear receptor subfamily 0 group B member 1 (Homo sapiens), P51843; inhibition, % at 6.75 µM;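 active = inhibition above the mean over all tested compounds plus 3 SD, cut at about 4.2% in these data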;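 note: 0% = DAX1-transfected cells with DMSO and 100% = empty-vector control cells with DMSO; inhibition shows as a rise in luminescence from relieved DAX1 repression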
Target sequence (P51843 207-470 limits assumed): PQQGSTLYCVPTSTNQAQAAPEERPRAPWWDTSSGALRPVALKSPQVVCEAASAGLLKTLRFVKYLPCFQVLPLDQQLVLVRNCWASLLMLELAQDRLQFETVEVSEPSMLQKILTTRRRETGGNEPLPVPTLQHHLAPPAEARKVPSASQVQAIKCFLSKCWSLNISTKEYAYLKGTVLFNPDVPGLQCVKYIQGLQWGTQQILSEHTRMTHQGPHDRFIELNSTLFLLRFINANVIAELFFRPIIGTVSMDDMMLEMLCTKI
DAX1 inh-2: DAX1 (NR0B1) inhibitors on StAR promoter, primary screen, cell-based, luminescence, SF-1 (NR5A1), full-length DAX-1 | HEK293T StAR-luciferase reporter, SF-1/DAX-1 repression relief | actives 1.1% (n = 370,000) | inhibition, % at 6.8 µM;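 active = inhibition above the mean over all tested compounds plus 3 SD, cut at about 3.6% in these data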;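 note: 0% = DAX-1 cells with DMSO and 100% = cells lacking DAX-1 with DMSO; higher inhibition means more luminescence from relief of DAX-1 repression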
hgDAF12 agonist: H. glycines DAF-12 receptor agonists, primary screen, cell-based, luminescence, HEK293, GAL4 fusion, UAS-luciferase; actives 1.8% (n = 370,000); activation, % at 6.8 µM; HEK293 GAL4-hgDAF12 UAS-luciferase reporter, agonist luminescence; normalized to butyrate control;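 active = activation above a cutoff set at the mean of all screened compounds plus 3 SD, cut at about 10% in these data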;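 note: 0% = DMSO wells and 100% = sodium butyrate wells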
SMARCA2 activ: SMARCA2 (BRM) function activators, primary screen, cell-based, luminescence, high throughput. MG213 cells, MMTV-luciferase reporter, dexamethasone, overnight. activation, % at 9.1 µM. actives 1% (n = 370,000); in the data active = activation above about 7.8%;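 note: 0% = vehicle wells and 100% = reference activator wells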
hcDAF12 agonist: H. contortus DAF-12 nuclear receptor activators, primary screen, cell-based, luminescence, HEK293, lit1-tk-luc reporter. HEK293 hcDAF-12 lit1-tk-luc reporter; 0% DMSO, 100% Δ7-dafachronic acid. activation, % at 6.8 µM. actives 1.4% (n = 370,000);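 active = activation above the mean of all tested compounds plus 3 SD, cut at about 5.5% in these data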;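 note: 100% = response to 3 µM Δ7-dafachronic acid high control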
ssDAF12 agonist: S. stercoralis DAF-12 nuclear receptor activators, primary screen, cell-based, luminescence, HEK293, GRIP1 co-expression, lit1-tk-luc; HEK293 ssDAF-12/GRIP1 lit1-tk-luc reporter; % of 3 µM dafachronic acid response; activation, % at 6.8 µM; actives 1% (n = 370,000);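 active = activation above the mean over all tested compounds plus 3 SD, cut at about 0.9% in these data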;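 note: 0% = DMSO-only wells and 100% = 3 µM delta7-dafachronic acid wells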
Active calls of the source: *; x = no result shown.

SMILES | DAX1 inh-1 | DAX1 inh-2 | hgDAF12 agonist | SMARCA2 activ | hcDAF12 agonist | ssDAF12 agonist
COc1ccc(-c2nnn(Cc3ccccc3F)n2)cc1 | 3.4 | 0.4 | 12.5* | 1.5 | 1.6 | 0.1
COc1ccc(S(=O)(=O)n2c(C)nc3ccccc32)cc1C | -0.1 | 0.5 | 11.7* | 4.1 | 4.1 | 0.1
Cc1cc(C)c(C#N)c(SCc2ccccc2C)n1 | 0.0 | 0.0 | -4.9 | -1.8 | -1.4 | -2.1
COc1cc(NC(=O)c2ccccc2)c(OC)cc1Cl | 0.0 | -0.4 | 4.0 | 0.9 | 5.8* | 0.5
CC(=O)c1sc(NC(=O)C2COc3ccccc3O2)nc1C (stereo unspecified) | -1.9 | 2.8 | 3.9 | 2.4 | 0.1 | -0.3
C=CCN1[C@@H](CC(C)C)COc2cccc(F)c2S1(=O)=O | x | 0.4 | 0.6 | -3.1 | -1.5 | -1.8
COc1cccc(/C=C2\SC(=S)N(CC3CCCO3)C2=O)c1 (stereo unspecified) | -0.9 | -0.8 | 12.7* | -0.7 | 0.4 | -0.3
Cc1ccc(C)c(-c2nc3ccc(N)cc3[nH]2)c1 | 2.6 | 0.0 | -1.1 | -3.9 | -1.2 | -0.7
O=C(O)CCCC(=O)Nc1nc2n(n1)C(c1ccc(F)cc1)CC(c1ccc(Cl)cc1)N2 (stereo unspecified) | 0.7 | 0.5 | 1.9 | 1.5 | -0.9 | 1.8*
Fc1ccc(CNCC2CCCO2)cc1 (stereo unspecified) | 4.3* | 0.0 | -1.4 | -1.6 | 0.1 | -0.6
CCN1C[C@@H]2[C@@H]3C(=O)N(C)C(=O)[C@@H]3[C@](CC)(C1=O)N2C(=O)c1ccc(F)cc1 | 4.6* | 0.8 | 1.6 | 0.4 | 0.7 | -0.4
COc1ccc(CN(CC#Cc2ccccc2)Cc2ccccc2)c(OC)c1 | x | -1.0 | 1.6 | -3.9 | 2.4 | -1.4
CCOC(=O)N1CCC(Nc2nc3ccccc3nc2NS(=O)(=O)c2ccc(Cl)cc2)CC1 | 1.7 | 2.3 | 8.9 | 4.9 | 8.2* | 0.2
O=C1c2cccc3cccc(c23)C(=O)N1c1ccccc1Cl | -0.9 | -0.9 | -3.9 | -0.7 | -3.3 | -1.4
CN(C)S(=O)(=O)c1ccc(-c2cn3ccccc3n2)cc1 | 0.9 | 0.6 | 8.3 | 3.2 | 0.4 | 0.1
Cc1ccc(C)n1-c1nnc(N2CCC(C(=O)N3CCN(C)CC3)CC2)s1 | 2.4 | 0.0 | -3.0 | 0.9 | 1.6 | -1.2
O=C(Nc1ccc(Cl)cn1)c1ccc(Oc2ccccc2)cc1 | 1.0 | 1.5 | 12.8* | 1.0 | 3.6 | -0.5
CCOC(=O)c1c(C)oc2cc(Cl)c(O)c(CN(C)C)c12 | -1.2 | 0.6 | 12.8* | 4.7 | -2.3 | -1.1
O=Cc1c(C(=O)O)n(CC(=O)O)c2ccccc12 | 0.5 | -0.1 | 0.9 | -0.9 | 5.8* | -0.4
CCN(CC)CCN1C(=O)C(=O)/C(=C(/O)c2ccc(F)cc2)C1c1cccnc1 (stereo unspecified) | 5.0* | 0.0 | -0.4 | -0.7 | -1.2 | -1.0
COc1ccc(C(=O)Cn2cnc3ccccc3c2=O)c(OC)c1 | 1.3 | 3.6* | 5.7 | 1.6 | 2.8 | -0.9
FC(F)(F)c1nnc2c(Sc3ccccn3)nc3ccccc3n12 | 0.7 | 0.4 | 6.8 | 1.9 | 5.6* | -0.1
CC(C)(C)C(=O)O/N=C(\N)COc1cccc(Cl)c1 | 6.9* | -0.1 | 5.1 | -14.9 | 1.8 | -0.8
C/C(=N\NC(=O)c1sccc1C)c1cccnc1 | 0.9 | 4.2* | 8.8 | 5.0 | 4.2 | -0.3
CC(C)CCNC(=O)C1COC(O)(C(Cc2ccccc2)NC(=O)[C@@H](NC(=O)OCc2ccccc2)C(C)C)CN1 (stereo partly specified) | x | x | -2.1 | x | -0.1 | 0.0
SMILES | DAX1 inh-1 | DAX1 inh-2 | hgDAF12 agonist | SMARCA2 activ | hcDAF12 agonist | ssDAF12 agonist
COC(=O)c1ccc2nc(-c3ccc(Cl)cc3)c(CC3CCCCC3)n2c1 | x | 0.7 | 4.5 | -0.8 | 3.1 | 0.9
CC1CCN(C(=O)CSc2nnc(Cc3cc(=O)[nH]c(=O)[nH]3)n2-c2ccc(Cl)cc2)CC1 | 5.3* | -0.2 | 0.9 | -0.1 | -0.2 | -0.5
Nc1ccc(N2CCN(c3cccc(Cl)c3)CC2)cc1 | -0.1 | -0.9 | -0.1 | -4.9 | -0.2 | -1.1
COc1ccc(CNC(=O)[C@@H](NC(=O)C2CCN(C(=O)[C@@H](N)Cc3ccccc3)CC2)C(C)C)cc1 | 0.0 | -0.6 | -4.8 | -0.3 | 0.8 | -1.0
Nc1ccc2oc3ccccc3c2c1 | 0.9 | 0.6 | 9.7 | 2.5 | 6.1* | -0.2
COc1cc(OC)c(NC(=O)c2cccc(F)c2)cc1Cl | -0.5 | 0.4 | -1.6 | -1.9 | 4.9 | 1.2*
Cc1cc(C(=O)COC(=O)c2ccc(Br)o2)c(C)n1Cc1ccco1 | x | 0.1 | 9.2 | 0.1 | 0.2 | -1.2
Cc1cccc([C@H]2[C@@H]3C=CCC[C@@H]3C(=O)N2Cc2ccccc2)c1 | -1.3 | 3.8* | 0.6 | 0.1 | -0.2 | -1.6
CC(C)c1ccc(-c2nnc(N)s2)cc1 | 3.7 | 1.9 | 11.3* | 7.1 | 6.0* | 0.4
Cc1cc2c(c(=O)o1)[C@@]1(C(=O)N(C)c3c(Br)cccc31)C1=C(CCCC1=O)O2 | x | -0.8 | 1.1 | 1.6 | -1.1 | -0.5
Nn1cnc2scc(-c3cccs3)c2c1=O | 0.3 | -0.3 | 0.3 | -3.8 | 0.7 | -1.1
COCCCNC(=O)CN1C(=O)C2CCCCN2C(=O)c2ccccc21 (stereo unspecified) | x | -0.8 | -1.1 | -7.3 | 1.8 | -1.5
COCCCNC(=O)C[C@H]1C[C@@]2(C(=O)OC)C(=C[C@H](C(C)C)O[C@@H]2C2CC2)N(Cc2ccc(Cl)cc2Cl)C1=O | x | 0.5 | -2.5 | -3.3 | -1.7 | -1.2
CCCc1cc(C(=O)Nc2cc(OC)c(Cl)cc2OC)no1 | 2.1 | 0.3 | -2.2 | 1.2 | 6.5* | 0.7
COc1cc(-c2c(C(=O)c3ccccc3)[nH]c(N)c2C(N)=O)ccc1O | x | x | 1.2 | x | 2.0 | -0.5
CC(C)(C)NC(=O)C(c1cccnc1)N(C(=O)c1cnc[nH]1)c1ccc(C(C)(C)C)cc1 (stereo unspecified) | x | x | 1.3 | x | -1.6 | -1.4
O=[N+]([O-])c1ccc(OCCCN2CCC(C(O)(c3ccccc3)c3ccccc3)CC2)c(Cl)c1 | x | 1.2 | -1.1 | 1.2 | -2.0 | -1.5
COc1ccc(/C=N/NC(=S)Nc2c(C)n(C)n(-c3ccccc3)c2=O)cc1OC | 5.4* | 0.1 | -0.2 | -1.0 | -0.9 | -1.3
C/C(=N\NC(=O)c1ccc(C)cc1C)c1ccc2c(c1)OCO2 | 1.5 | 0.8 | 7.3 | 6.3 | 1.6 | 1.3*
